HP1b binding inh – HTS for Inhibitors of HP1-beta Chromodomain Interactions with Methylated Histone Tails; Potency, µM (highest dose often 114 µM), actives largely listed as inhibitors; 0.56% of 390,000 active; AlphaScreen HP1-beta / biotin-H3K9me3 peptide binding; AID 540317, 2011; Chromobox protein homolog 1 (Homo sapiens), P83916; further: nearly all actives have a fitted effect of over 70% in size
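Compound inhibition of the preformed complex between 50 nM HP1-beta and 50 nM biotinylated H3K9me3 peptide was read by AlphaScreen. Buffer was PBS pH 7.4 with 0.01% Tween-20. Incubations ran 30 min at room temperature, with 10 ug/mL donor/acceptor beads.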
BAZ2B block – qHTS Assay for Inhibitors of BAZ2B | Potency, µM (titrated, usually from 114 µM), usual class: inhibitors | AlphaScreen BAZ2B-H3K14Ac peptide displacement | 4.4% of 360,000 active | AID 504333, 2011 | Bromodomain adjacent to zinc finger domain protein 2B (Homo sapiens), Q9UIF8; further: nearly all actives have a fitted effect of over 60% in size
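Compounds, titrated to a top concentration of 110 uM, were incubated 30 min at room temperature with preformed BAZ2B/acetyl-K14 H3 peptide complex (50 nM each). Proximity signal was measured by AlphaScreen after 20 min with beads.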
JMJD2A Tudor – qHTS Assay for Inhibitors of JMJD2A-Tudor Domain. AlphaScreen JMJD2A-Tudor / H3K4me3 peptide binding. Potency, µM (top dose mostly 114 µM), hits mostly inhibitors. 4.4% of 390,000 active. AID 504339, 2011; further: nearly all actives have a fitted effect of over 50% in size
L3MBTL1 block – qHTS Assay for the Inhibitors of L3MBTL1; AlphaScreen L3MBTL1–H3K9me1 peptide binding; Potency, µM (series often up to 57.1 µM), most hits filed as inhibitors; 0.66% of 230,000 active; further: nearly all actives have a fitted effect of over 60% in size
Target sequence (Q9Y468 whole entry, looked up): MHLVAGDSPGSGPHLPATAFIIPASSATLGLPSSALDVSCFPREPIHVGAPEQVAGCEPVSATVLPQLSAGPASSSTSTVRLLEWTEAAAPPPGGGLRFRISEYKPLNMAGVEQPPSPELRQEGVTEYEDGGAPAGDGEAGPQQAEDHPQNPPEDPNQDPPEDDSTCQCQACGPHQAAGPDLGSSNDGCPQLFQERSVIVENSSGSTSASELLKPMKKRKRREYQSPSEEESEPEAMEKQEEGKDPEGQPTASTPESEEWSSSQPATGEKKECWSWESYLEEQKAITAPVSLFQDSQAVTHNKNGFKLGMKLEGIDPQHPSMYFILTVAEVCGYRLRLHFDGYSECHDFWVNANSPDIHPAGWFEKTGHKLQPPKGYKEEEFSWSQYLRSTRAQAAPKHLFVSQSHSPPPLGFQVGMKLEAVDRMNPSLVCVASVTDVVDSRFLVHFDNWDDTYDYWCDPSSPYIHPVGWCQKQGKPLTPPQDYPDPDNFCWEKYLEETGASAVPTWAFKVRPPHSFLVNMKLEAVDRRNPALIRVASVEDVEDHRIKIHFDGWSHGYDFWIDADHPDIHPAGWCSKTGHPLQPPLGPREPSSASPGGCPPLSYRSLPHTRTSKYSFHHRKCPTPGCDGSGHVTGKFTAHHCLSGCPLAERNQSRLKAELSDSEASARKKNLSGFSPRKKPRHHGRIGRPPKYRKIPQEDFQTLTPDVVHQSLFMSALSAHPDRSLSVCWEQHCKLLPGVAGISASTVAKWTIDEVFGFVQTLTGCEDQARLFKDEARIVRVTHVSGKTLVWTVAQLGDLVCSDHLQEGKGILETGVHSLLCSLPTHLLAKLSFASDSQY
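AlphaScreen proximity signal between nickel-chelate acceptor and streptavidin donor beads (final 10 ug/mL) reports binding of 50 nM L3MBTL1 to 75 nM biotin-H3 K9me1 peptide; complex incubated with compounds 30 min at room temperature; cefsulodin titration as control.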
G9a inh – qHTS Assay for Inhibitors of Histone Lysine Methyltransferase G9a; 8.8% of 350,000 active; Histone-lysine N-methyltransferase EHMT2 (Homo sapiens), Q96KQ7; Potency, µM (titrated, usually from 102 µM), usual class: inhibitors; G9a H3K9 monomethylation, AlphaScreen, 2 h; further: nearly all actives have a fitted effect of over 75% in size
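AlphaScreen read-out: biotin-H3K9 peptide (500 nM) methylation by 20 nM enzyme with 20 uM SAM, 2 h at room temperature after 15 min compound preincubation; anti-monomethyl H3K9 antibody plus donor/acceptor beads, 10 min dark.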
Sfp inh – qHTS Assay for Inhibitors of Bacillus subtilis Sfp phosphopantetheinyl transferase (PPTase). 4'-phosphopantetheinyl transferase ffp (Bacillus subtilis), Q9F4F7. Biochemical Sfp PPTase activity, qHTS. Potency, µM, hits mostly inhibitors. 3.5% of 310,000 active. AID 1490, 2009;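 further: the enzyme is Sfp with the accession as filed and its product quenches rhodamine fluorescence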
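Fluorescence-quenching assay: 15 nM Sfp-PPTase preincubated 15 min at room temperature with compound, then 5 uM rhodamine-CoA and 12.5 uM BHQ-2-labelled YbbR peptide added. Fluorescence (ex 525/em 598 nm) read at start and after 30 min; difference gives rate.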
A number is an active result; 0 = inactive; ? = inconclusive; - = not tested or not shown; ! = not active in a repeat; [ ] = dose if it differs, or a comment. Sampled rows, rich in hits. Any-hit rate of the full collection: about 12%. The call rests on the fitted dose curve; in most records, active means well fitted curve in the direction sought with a large enough effect; inconclusive means small, poorly fitted or top-dose-only effect, or another doubt; inactive means no such curve, though single readings can be large; an effect the other way counts as inactive or inconclusive.

SMILES	HP1b binding inh	BAZ2B block	JMJD2A Tudor	L3MBTL1 block	G9a inh	Sfp inh
Cc1nc(Oc2ccccc2C)c2oc3ccccc3c2n1	0	0	0	-	0	-
O=C(NCCc1ccccc1)c1ccc2c(c1)N(Cc1c(F)cccc1Cl)C(=O)CS2	0	0	0	-	0	-
CCCn1c(Nc2nc3ccccc3n2C)nc2ccccc21	0	8.91µM	56.2µM	17.8µM	0	?
COc1ccc(Cl)cc1Nc1nc(-c2sc(NC(=O)c3ccccc3)nc2C)cs1	-	56µM	-	0	35µM	0
CCOc1cccc(C(=O)Nc2cc(-c3nn4c(C)nnc4s3)ccc2C)c1	0	0	0	0	0	0
O=C(NNC(=S)Nc1ccccc1Cl)c1ccccc1Br	0	0	0	-	39.8µM	0
O=C(Nc1cccc(C(F)(F)F)c1)c1cnn(-c2cccc(F)c2)c1C1CCNCC1	0	0	0	-	0	-
C#CCOCCOCCOCCNc1nc(N2CCN(C(=O)C([C@@H](C)CC)n3cc(C(N)Cc4ccc(O)cc4)nn3)CC2)nc(N2CCN(C(=O)[C@H](CCC(=O)O)n3cc(C(N)CC(C)C)nn3)CC2)n1 (some centres not stated)	0	50.1µM	56.2µM	0	?	0
O=C(COc1ccccc1C(=O)c1cnn(-c2ccccc2)c1)Nc1ccccc1	0	0	0	0	44.7µM	0
COc1ccc(-c2nnc3ccc(SCC(=O)Nc4nccs4)nn23)cc1OC	0	0	0	0	32µM	0
Cc1cc(S(=O)(=O)C(CNC(=O)c2ccc(OC(C)C)cc2)c2cccs2)ccc1F (configuration not stated)	0	0	0	-	0	-
COc1ccccc1C(=O)Oc1c(Sc2ccccc2)c(C)nn1C(C)(C)C	0	0	0	-	0	-
COc1ccc2c(c1)CCc1c(C(=O)NCc3cccnc3)noc1-2	0	0	0	0	40µM	0
COc1ccc(-c2nnc(NC(=O)C3CCCN3S(=O)(=O)c3cccs3)o2)cc1 (configuration not stated)	0	50.1µM	?	0	0	-
COc1ccccc1-c1ccc(C(=O)O)o1	0	0	0	-	0[12.7 µM]	0
COc1cccc(N=Nc2c(C)[nH]n(-c3ccccc3)c2=O)c1	?	6.31µM	?	?	7.94µM	0
COc1ccc(CCNC(=O)CCn2c(=O)c3ccccc3n(Cc3ccccc3F)c2=O)cc1OC	0	0	0	-	0	-
COc1ccc(C2CC(c3ccc(Br)cc3)=NN2C(=S)Nc2ccccc2)cc1 (configuration not stated)	0	?	0	0	2µM	0
CC(=O)C(C(C)=O)C1(O)C(=O)c2ccccc2C1=O	0	0	0	?	50µM	0
CCOc1ccc(C2c3c(oc4cc(C)c(C)cc4c3=O)C(=O)N2CCCN(C)C)cc1OC (configuration not stated)	0	0	0	0	50µM	0
CC/C(=C/c1sc2ccc(C)cc2[n+]1CCO)SC	0	?	?	0	-	28µM
Cc1ccc2nc(NC(=O)c3ccc(S(=O)(=O)N4CCC(C)CC4)cc3)sc2c1	0	0	0	-	0	-
CCOC(=O)c1cc2c(N)c(C(=O)c3ccc(Br)cc3)sc2[nH]c1=O	0	0	0	0	50µM	28µM
CCOc1ccccc1CNC(=O)c1cccc(NC(=O)c2nsc3ccccc23)c1	0	0	0	-	0	-
Cc1ccccc1C(=O)NCC(=O)OC(C(=O)Nc1cc(C(F)(F)F)ccc1Cl)c1ccccc1 (configuration not stated)	-	-	0	-	-	-
SMILES	HP1b binding inh	BAZ2B block	JMJD2A Tudor	L3MBTL1 block	G9a inh	Sfp inh
O=C(Nn1c(-c2ccncc2)nc2ccccc2c1=O)c1ccccc1Br	0	0	0	0	50.1µM	0
COc1ccc(CCn2nc(C)c([N+](=O)[O-])c2C)cc1	0	0	0	-	0	0
COc1ccc(C(=O)NC(=S)Nc2ccc3c(c2)Cc2ccccc2-3)cc1	0	0	0	-	?	44.7µM
CC(=O)Nc1ccc(N2Cc3ccccc3C2)cc1	0	79µM	0	0	-	0
O=c1[nH]c(=O)c2[nH]c(=S)[nH]c2[nH]1	10µM	-	2.5µM	-	-	-
CC(=O)Nc1nc(-c2cccs2)cs1	0	0	0	0	?	50.1µM
Cc1ccc2c(c1C)-c1c(ccc(C)c1C)C(=O)C2=O	15.8µM	-	50.1µM	-	-	-

From PubChem BioAssay
